Measurements from the supplement of paper PMC10849652.
The full data set covers some 8,800 targets. This sample favours those with a hit. About 0.5% of all pairs of compound and target were hits. Unmarked numbers belong to inactive results.

Key:
Assay in all cases: log2 fold change, soluble protein after heating vs DMSO (PISA); higher = thermal stabilisation; K562 lysate, 10 uM; active = over 0.2 and 3.5 SD of the protein, either way, in both replicates (recomputed)
erlotinib = compound: C#Cc1cccc(Nc2ncnc3cc(OCCOC)c(OCCOC)cc23)c1 [erlotinib]
Method in brief: (§1)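 Thermal stability, expressed as log-two fold change relative to solvent controls, is given from duplicates. Crude K562 extract in PBS pH 7.4 with 1 mM MgCl2, at 1 mg/mL protein, was treated with 10 μM compound for 30 min and heated in aliquots for 3 min across 48°C-58°C. After pooling, adjustment to 0.5% NP-40 at 4°C and centrifugation at 21,000xg for 90 min, supernatant protein was measured by TMTpro 16plex LC-MS/MS with channel sums equalised.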

[1] = compound: C1=CC(=CC=C1C2=NC3=C(N2)C=C(C=C3)C(=O)N)OC4=CC=C(C=C4)Cl
Method in brief: as §1

[2] = compound: C1=CC=C(C=C1)C2=NC(=C(N2)C3=CC=NC=C3)C4=CC(=C(C=C4)Cl)O
Method in brief: as §1

[3] = compound: C1CCN(C1)C(=O)NC2=CC=CC(=C2)NC3=NC=C(C(=N3)NCCC4=CN=CN4)Br
Method in brief: as §1

[4] = compound: C1CN(CCC1(CC2=CC=C(C=C2)Cl)N)C3=NC=NC4=C3C=CN4
Method in brief: as §1

IRAK-1-4 Inhibitor I = compound: C1COCCN1CCN2C3=CC=CC=C3N=C2NC(=O)C4=CC(=CC=C4)[N+](=O)[O-] [IRAK-1-4 Inhibitor I]
Method in brief: as §1

[5] = compound: C/C(=N\NC(=O)C1=CC(=CC=C1)S(=O)(=O)N2CCOCC2)/C3=C(C=CC(=C3)Cl)O
Method in brief: as §1

[6] = compound: C1=CC2=C(C=CC(=C2)/C=C\3/C(=O)NC(=NCC4=CC=CS4)S3)N=C1
Method in brief: as §1

[7] = compound: C1=CC=C2C(=C1)C3=NNC4=CC=CC(=C43)C2=O
Method in brief: as §1

[8] = compound: C1=CC2=NC=CN=C2C=C1/C=C/3\C(=O)NC(=O)S3
Method in brief: as §1

UniProt Q9H204, sequence (Q9H204 whole entry, looked up): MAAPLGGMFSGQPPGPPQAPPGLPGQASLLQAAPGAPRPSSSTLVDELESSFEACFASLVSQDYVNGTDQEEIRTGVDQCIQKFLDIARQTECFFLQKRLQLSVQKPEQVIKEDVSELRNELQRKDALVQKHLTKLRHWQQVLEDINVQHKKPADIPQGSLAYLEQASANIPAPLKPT
UniProt Q8TC05, sequence (Q8TC05 whole entry, looked up): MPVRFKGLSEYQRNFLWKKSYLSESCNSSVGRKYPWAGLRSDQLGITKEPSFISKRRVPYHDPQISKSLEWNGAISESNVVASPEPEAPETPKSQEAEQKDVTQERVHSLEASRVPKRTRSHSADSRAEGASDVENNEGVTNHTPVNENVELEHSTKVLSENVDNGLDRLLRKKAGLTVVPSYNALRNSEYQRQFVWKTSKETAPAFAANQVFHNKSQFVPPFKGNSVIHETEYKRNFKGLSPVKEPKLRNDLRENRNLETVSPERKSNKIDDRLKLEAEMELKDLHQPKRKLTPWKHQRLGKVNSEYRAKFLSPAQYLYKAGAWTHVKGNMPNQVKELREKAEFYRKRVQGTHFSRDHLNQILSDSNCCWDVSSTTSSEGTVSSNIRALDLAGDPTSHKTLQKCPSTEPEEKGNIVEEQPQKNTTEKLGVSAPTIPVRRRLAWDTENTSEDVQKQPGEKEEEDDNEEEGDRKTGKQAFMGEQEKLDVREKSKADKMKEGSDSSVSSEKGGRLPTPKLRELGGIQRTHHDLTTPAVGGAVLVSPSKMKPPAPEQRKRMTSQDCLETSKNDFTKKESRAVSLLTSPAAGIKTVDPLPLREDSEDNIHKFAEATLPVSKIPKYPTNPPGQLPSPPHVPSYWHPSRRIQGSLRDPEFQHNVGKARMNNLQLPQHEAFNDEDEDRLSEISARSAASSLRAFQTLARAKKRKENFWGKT
UniProt Q16553, sequence (Q16553 whole entry, looked up): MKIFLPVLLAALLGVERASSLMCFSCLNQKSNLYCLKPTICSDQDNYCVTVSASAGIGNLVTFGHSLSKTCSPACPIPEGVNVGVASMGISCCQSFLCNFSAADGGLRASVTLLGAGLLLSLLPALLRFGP
UniProt Q6ZRQ5, sequence (Q6ZRQ5 whole entry, looked up): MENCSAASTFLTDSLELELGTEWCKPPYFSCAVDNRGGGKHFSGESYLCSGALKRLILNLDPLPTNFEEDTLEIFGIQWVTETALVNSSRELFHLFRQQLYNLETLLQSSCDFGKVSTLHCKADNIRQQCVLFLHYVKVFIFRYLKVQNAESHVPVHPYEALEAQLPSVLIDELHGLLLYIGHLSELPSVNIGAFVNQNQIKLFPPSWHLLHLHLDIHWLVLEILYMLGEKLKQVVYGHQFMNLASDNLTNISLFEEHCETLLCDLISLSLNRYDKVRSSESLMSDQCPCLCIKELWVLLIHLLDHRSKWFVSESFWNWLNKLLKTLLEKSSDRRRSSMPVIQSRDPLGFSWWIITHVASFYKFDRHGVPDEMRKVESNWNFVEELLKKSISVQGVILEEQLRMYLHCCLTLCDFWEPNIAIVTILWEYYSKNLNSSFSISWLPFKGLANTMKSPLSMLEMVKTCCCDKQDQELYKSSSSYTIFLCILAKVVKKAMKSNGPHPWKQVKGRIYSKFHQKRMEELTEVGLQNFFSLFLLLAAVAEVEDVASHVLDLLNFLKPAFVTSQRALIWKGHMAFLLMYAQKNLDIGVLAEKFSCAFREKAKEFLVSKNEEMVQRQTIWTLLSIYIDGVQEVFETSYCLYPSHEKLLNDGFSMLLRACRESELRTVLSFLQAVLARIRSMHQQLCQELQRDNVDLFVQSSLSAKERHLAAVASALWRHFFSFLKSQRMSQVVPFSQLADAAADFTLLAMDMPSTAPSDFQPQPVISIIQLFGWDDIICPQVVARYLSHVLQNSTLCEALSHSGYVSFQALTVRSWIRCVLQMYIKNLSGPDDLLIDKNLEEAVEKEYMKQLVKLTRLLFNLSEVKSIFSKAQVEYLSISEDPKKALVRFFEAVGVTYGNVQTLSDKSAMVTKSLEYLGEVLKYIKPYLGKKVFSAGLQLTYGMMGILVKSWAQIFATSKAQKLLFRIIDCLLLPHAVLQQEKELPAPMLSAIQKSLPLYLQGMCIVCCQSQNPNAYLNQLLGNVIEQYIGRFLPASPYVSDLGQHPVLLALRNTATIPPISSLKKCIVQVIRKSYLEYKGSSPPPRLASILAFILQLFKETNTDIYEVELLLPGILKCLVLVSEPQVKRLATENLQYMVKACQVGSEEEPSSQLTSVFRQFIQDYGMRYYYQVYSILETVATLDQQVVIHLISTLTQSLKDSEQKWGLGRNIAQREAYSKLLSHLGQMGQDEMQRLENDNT
UniProt A1L020, sequence (A1L020 whole entry, looked up): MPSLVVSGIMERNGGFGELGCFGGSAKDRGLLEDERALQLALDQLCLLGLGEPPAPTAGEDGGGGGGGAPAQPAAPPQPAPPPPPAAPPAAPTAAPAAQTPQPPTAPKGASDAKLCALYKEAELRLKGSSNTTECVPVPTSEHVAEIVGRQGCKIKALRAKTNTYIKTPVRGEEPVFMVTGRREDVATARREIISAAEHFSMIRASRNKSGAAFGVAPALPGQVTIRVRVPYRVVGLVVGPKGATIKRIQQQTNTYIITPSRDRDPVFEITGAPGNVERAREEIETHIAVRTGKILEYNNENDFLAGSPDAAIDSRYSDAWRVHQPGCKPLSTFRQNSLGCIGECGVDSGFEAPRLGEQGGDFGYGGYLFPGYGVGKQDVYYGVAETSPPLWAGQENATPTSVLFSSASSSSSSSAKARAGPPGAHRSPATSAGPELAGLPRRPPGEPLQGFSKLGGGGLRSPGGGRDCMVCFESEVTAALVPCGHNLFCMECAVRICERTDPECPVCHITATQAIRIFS
UniProt Q71SY5, sequence (Q71SY5 whole entry, looked up): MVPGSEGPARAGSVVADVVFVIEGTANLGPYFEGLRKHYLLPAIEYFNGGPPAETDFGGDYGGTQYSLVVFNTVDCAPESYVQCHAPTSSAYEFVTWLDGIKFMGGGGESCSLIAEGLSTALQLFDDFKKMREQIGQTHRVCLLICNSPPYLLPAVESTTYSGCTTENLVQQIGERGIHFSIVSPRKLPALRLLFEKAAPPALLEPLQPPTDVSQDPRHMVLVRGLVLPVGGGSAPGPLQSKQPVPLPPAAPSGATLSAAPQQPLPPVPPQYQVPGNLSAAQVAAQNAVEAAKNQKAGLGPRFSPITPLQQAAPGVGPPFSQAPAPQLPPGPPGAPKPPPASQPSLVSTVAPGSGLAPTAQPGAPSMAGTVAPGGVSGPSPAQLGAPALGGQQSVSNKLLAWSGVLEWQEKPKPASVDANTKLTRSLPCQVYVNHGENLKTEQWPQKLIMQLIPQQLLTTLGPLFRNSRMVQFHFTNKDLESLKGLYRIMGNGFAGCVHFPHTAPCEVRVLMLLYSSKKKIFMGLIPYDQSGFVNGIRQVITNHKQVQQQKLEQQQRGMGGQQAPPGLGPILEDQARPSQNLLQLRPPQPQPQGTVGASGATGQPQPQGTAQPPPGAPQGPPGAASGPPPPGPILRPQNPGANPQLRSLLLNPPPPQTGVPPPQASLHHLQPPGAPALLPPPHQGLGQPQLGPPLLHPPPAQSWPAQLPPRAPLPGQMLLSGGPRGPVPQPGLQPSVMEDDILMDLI
UniProt P83369, sequence (P83369 whole entry, looked up): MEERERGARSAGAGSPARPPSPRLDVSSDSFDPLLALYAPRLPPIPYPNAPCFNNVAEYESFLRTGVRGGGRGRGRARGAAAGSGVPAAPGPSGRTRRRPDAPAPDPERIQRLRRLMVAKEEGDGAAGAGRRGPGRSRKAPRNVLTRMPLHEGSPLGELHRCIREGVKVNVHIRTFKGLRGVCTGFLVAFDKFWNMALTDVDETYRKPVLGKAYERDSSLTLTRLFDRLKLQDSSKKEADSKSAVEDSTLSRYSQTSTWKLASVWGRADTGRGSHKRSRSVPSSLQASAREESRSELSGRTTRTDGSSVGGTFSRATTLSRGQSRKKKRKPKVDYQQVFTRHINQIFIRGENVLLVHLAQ
UniProt Q9NWR8, sequence (Q9NWR8 whole entry, looked up): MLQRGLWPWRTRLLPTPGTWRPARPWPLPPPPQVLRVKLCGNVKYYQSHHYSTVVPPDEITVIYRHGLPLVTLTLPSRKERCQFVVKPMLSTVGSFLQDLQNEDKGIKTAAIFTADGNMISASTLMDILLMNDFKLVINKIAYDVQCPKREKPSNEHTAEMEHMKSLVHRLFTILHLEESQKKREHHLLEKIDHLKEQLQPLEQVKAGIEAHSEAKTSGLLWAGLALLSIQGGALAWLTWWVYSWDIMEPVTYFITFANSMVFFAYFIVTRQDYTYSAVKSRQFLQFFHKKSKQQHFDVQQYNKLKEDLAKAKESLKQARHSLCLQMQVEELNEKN
UniProt O15243, sequence (O15243 whole entry, looked up): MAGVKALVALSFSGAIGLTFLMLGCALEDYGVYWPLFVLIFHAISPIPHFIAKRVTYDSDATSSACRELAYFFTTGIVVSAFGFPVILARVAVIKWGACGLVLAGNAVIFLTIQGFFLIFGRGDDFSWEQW
UniProt P01116, sequence (P01116 whole entry, looked up): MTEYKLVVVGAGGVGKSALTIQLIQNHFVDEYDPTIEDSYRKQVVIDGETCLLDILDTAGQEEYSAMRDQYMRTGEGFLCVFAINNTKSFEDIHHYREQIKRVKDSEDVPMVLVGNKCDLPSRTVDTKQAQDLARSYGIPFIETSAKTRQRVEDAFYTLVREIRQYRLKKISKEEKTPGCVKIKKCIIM
UniProt Q8WXB1, sequence (Q8WXB1 whole entry, looked up): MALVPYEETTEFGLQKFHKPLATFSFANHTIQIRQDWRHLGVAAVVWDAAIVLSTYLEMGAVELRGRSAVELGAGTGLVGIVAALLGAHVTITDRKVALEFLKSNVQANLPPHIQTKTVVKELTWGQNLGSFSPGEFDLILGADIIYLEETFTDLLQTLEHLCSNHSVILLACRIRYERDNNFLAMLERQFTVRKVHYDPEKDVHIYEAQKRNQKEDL

KRAS isoform 2 (UniProt P01116) gave a log2 fold change (erlotinib) of -0.038, a log2 fold change [1] of 0.087 and a log2 fold change [2] of -0.071. It also gave a log2 fold change [3] of -0.044, a log2 fold change [4] of 0.015 and a log2 fold change (IRAK-1-4 Inhibitor I) of 0.033.
In the case of LSM11 (UniProt P83369), the log2 fold change (erlotinib) is reported as 0.104, the log2 fold change [5] is reported as 0.262 and the log2 fold change [1] is reported as 0.065. For the same target, the log2 fold change [6] was -0.056, the log2 fold change [7] was -0.044 and the log2 fold change [3] was -0.029. It also gave a log2 fold change [4] of -0.055.
Target MME (UniProt P08473) has a log2 fold change (erlotinib) of 0, a log2 fold change [1] of 0.052 and a log2 fold change [8] of -0.067. It also gave a log2 fold change [2] of 0.011 and a log2 fold change (IRAK-1-4 Inhibitor I) of 0.095.
For KIF21A (UniProt H0YI78), the log2 fold change (erlotinib) was -0.064, the log2 fold change [1] was 0.088 and the log2 fold change [8] was -0.015.
LRRC9 (UniProt Q6ZRR7) gave a log2 fold change [5] of -0.037, a log2 fold change [6] of 0.02 and a log2 fold change [7] of -0.01. The log2 fold change [3] was -0.044 and the log2 fold change [4] was -0.07.
With LYN isoform 2 (UniProt P07948) the log2 fold change (erlotinib) was -0.161, the log2 fold change [1] was -0.093 and the log2 fold change [2] was 0.132. For the same target, the log2 fold change [3] was -0.035, the log2 fold change [4] was -0.385 and the log2 fold change (IRAK-1-4 Inhibitor I) was 0.493.
In the case of MDM1 (UniProt Q8TC05), the log2 fold change (erlotinib) is reported as -0.018, the log2 fold change [5] is reported as -0.105 and the log2 fold change [1] is reported as -0.036. The log2 fold change [6] was -0.066, the log2 fold change [2] was -0.054 and the log2 fold change [7] was -0.041. For the same target, the log2 fold change [3] was -0.05, the log2 fold change [4] was -0.075 and the log2 fold change (IRAK-1-4 Inhibitor I) was -0.043.
In the case of MEGF8 (UniProt Q7Z7M0), the log2 fold change (erlotinib) is reported as 0.045, the log2 fold change [1] is reported as 0.016 and the log2 fold change [8] is reported as 0.013. It also gave a log2 fold change [2] of 0.075, a log2 fold change [3] of -0.116 and a log2 fold change [4] of 0.071. For the same target, the log2 fold change (IRAK-1-4 Inhibitor I) was -0.36 (active).
MAPKAP1 (UniProt Q9BPZ7) gave a log2 fold change (erlotinib) of -0.091, a log2 fold change [1] of -0.059 and a log2 fold change [2] of 0.062. For the same target, the log2 fold change [3] was 0.141, the log2 fold change [4] was -0.181 and the log2 fold change (IRAK-1-4 Inhibitor I) was -0.19.
For MMS22L (UniProt Q6ZRQ5), the log2 fold change (erlotinib) was 0.067, the log2 fold change [5] was 0.032 and the log2 fold change [1] was 0. It also gave a log2 fold change [6] of -0.093, a log2 fold change [8] of 0.037 and a log2 fold change [7] of 0.064. It also gave a log2 fold change [3] of 0.019 and a log2 fold change [4] of -0.021.
Target MAP4K4 isoform 6 (UniProt O95819) has a log2 fold change (erlotinib) of 0.006, a log2 fold change [1] of 0.156 and a log2 fold change [8] of 0.094. It also gave a log2 fold change [2] of -0.061, a log2 fold change [3] of 0.003 and a log2 fold change [4] of -0.078. For the same target, the log2 fold change (IRAK-1-4 Inhibitor I) was -0.049.
For KLC1 isoform 10 (UniProt Q07866), the log2 fold change (erlotinib) was 0.071, the log2 fold change [1] was -0.165 and the log2 fold change [8] was 0.122. For the same target, the log2 fold change [3] was 0.241 and the log2 fold change [4] was -0.337.
For MCUB (UniProt Q9NWR8), the log2 fold change (erlotinib) was 0.048, the log2 fold change [1] was -0.069 and the log2 fold change [8] was 0.209. For the same target, the log2 fold change [2] was 0.048 and the log2 fold change (IRAK-1-4 Inhibitor I) was -0.12.
For LRP1 (UniProt Q07954), the log2 fold change [5] was 0.266, the log2 fold change [6] was -0.092 and the log2 fold change [7] was -0.211. It also gave a log2 fold change [3] of -0.196 and a log2 fold change [4] of -0.055.
In the case of LRRIQ1 (UniProt Q96JM4), the log2 fold change [5] is reported as 0.038, the log2 fold change [6] is reported as -0.003 and the log2 fold change [2] is reported as 0.041. It also gave a log2 fold change [7] of -0.003 and a log2 fold change (IRAK-1-4 Inhibitor I) of -0.083.
Target KRAS (UniProt P01116) has a log2 fold change (erlotinib) of -0.112, a log2 fold change [5] of 0.033 and a log2 fold change [1] of 0.069. For the same target, the log2 fold change [6] was -0.052, the log2 fold change [2] was -0.036 and the log2 fold change [7] was -0.041. For the same target, the log2 fold change [3] was -0.021, the log2 fold change [4] was -0.008 and the log2 fold change (IRAK-1-4 Inhibitor I) was 0.007.
With MRC2 (UniProt Q9UBG0) the log2 fold change (erlotinib) was -0.225, the log2 fold change [1] was 0.031 and the log2 fold change [3] was 0.011. The log2 fold change [4] was 0.061.
LIMK1 (UniProt P53667) was tested, and the log2 fold change [5] was 0.114, the log2 fold change [6] was -0.088 and the log2 fold change [8] was 0.133. The log2 fold change [2] was -0.002, the log2 fold change [7] was 0.029 and the log2 fold change [3] was 0.068. For the same target, the log2 fold change [4] was -0.05 and the log2 fold change (IRAK-1-4 Inhibitor I) was 0.06.
With KIF18B (UniProt Q86Y91) the log2 fold change [3] was -0.117 and the log2 fold change [4] was 0.033.
Work on MRPL27 (UniProt Q9P0M9) yielded a log2 fold change (erlotinib) of -0.072, a log2 fold change [1] of 0.068 and a log2 fold change [8] of -0.019. The log2 fold change [2] was 0.056, the log2 fold change [3] was 0.023 and the log2 fold change [4] was 0.019. The log2 fold change (IRAK-1-4 Inhibitor I) was -0.044.
For LRIF1 (UniProt Q5T3J3), the log2 fold change (erlotinib) was -0.015, the log2 fold change [5] was 0.11 and the log2 fold change [1] was 0.046. The log2 fold change [6] was -0.301 (active), the log2 fold change [2] was 0 and the log2 fold change [7] was 0.1. For the same target, the log2 fold change [3] was -0.031, the log2 fold change [4] was -0.009 and the log2 fold change (IRAK-1-4 Inhibitor I) was -0.02.
MED25 isoform 3 (UniProt Q71SY5) showed a log2 fold change (erlotinib) of 0.092, a log2 fold change [1] of 0.01 and a log2 fold change [8] of -0.062. For the same target, the log2 fold change [2] was -0.006, the log2 fold change [3] was 0.06 and the log2 fold change [4] was 0.073. For the same target, the log2 fold change (IRAK-1-4 Inhibitor I) was 0.073.
Work on KMT2B (UniProt Q9UMN6) yielded a log2 fold change (erlotinib) of -0.494, a log2 fold change [1] of -0.226 and a log2 fold change [3] of -0.028. It also gave a log2 fold change [4] of -0.015.
MRPL22 (UniProt Q9NWU5) was tested, and the log2 fold change (erlotinib) was -0.424 (active), the log2 fold change [1] was -0.074 and the log2 fold change [2] was 0.006. It also gave a log2 fold change (IRAK-1-4 Inhibitor I) of -0.01.
METTL21A (UniProt Q8WXB1) was tested, and the log2 fold change (erlotinib) was -0.074, the log2 fold change [1] was -0.011 and the log2 fold change [8] was 0.019. It also gave a log2 fold change [2] of -0.027 and a log2 fold change (IRAK-1-4 Inhibitor I) of -0.04.
With KIF3C (UniProt O14782) the log2 fold change (erlotinib) was 0.389, the log2 fold change [5] was 0.05 and the log2 fold change [1] was -0.082. The log2 fold change [6] was -0.116, the log2 fold change [2] was 0.025 and the log2 fold change [7] was -0.117. It also gave a log2 fold change [3] of 0.158, a log2 fold change [4] of 0.146 and a log2 fold change (IRAK-1-4 Inhibitor I) of -0.023.
In the case of MARCHF6 (UniProt O60337), the log2 fold change (erlotinib) is reported as 0.004, the log2 fold change [5] is reported as 0.008 and the log2 fold change [1] is reported as 0.101. The log2 fold change [6] was 0.042, the log2 fold change [8] was -0.202 and the log2 fold change [7] was -0.133. It also gave a log2 fold change [3] of 0.047 and a log2 fold change [4] of -0.023.
MPDZ (UniProt O75970) gave a log2 fold change (erlotinib) of -0.017, a log2 fold change [5] of -0.061 and a log2 fold change [1] of -0.095. The log2 fold change [6] was -0.273, the log2 fold change [2] was -0.091 and the log2 fold change [7] was 0.004. The log2 fold change [3] was -0.099, the log2 fold change [4] was 0.108 and the log2 fold change (IRAK-1-4 Inhibitor I) was 0.149.
For LY6E (UniProt Q16553), the log2 fold change [5] was -0.095, the log2 fold change [6] was 0.049 and the log2 fold change [8] was -0.033. For the same target, the log2 fold change [7] was -0.27, the log2 fold change [3] was -0.02 and the log2 fold change [4] was 0.025.
With LGALS3BP (UniProt Q08380) the log2 fold change (erlotinib) was -0.154, the log2 fold change [5] was 0.293 and the log2 fold change [1] was 0.064. The log2 fold change [6] was 0.331, the log2 fold change [7] was -0.203 and the log2 fold change [3] was 0.018. The log2 fold change [4] was -0.171.
MAP3K6 (UniProt O95382) was tested, and the log2 fold change [5] was 0.05, the log2 fold change [6] was 0.183 and the log2 fold change [7] was 0.487. The log2 fold change [3] was 0.033 and the log2 fold change [4] was -0.008.
LRPPRC (UniProt H7C3W8) showed a log2 fold change [5] of -0.13, a log2 fold change [6] of -0.053 and a log2 fold change [7] of -0.3.
Work on MEX3A (UniProt A1L020) yielded a log2 fold change [5] of 0.108, a log2 fold change [6] of -0.108 and a log2 fold change [2] of -0.007. The log2 fold change [7] was -0.29 and the log2 fold change (IRAK-1-4 Inhibitor I) was 0.168.
LEPROT (UniProt O15243) showed a log2 fold change (erlotinib) of 0.176, a log2 fold change [1] of -0.116 and a log2 fold change [8] of -0.02. For the same target, the log2 fold change [2] was -0.064, the log2 fold change [3] was 0.122 and the log2 fold change [4] was 0.045. The log2 fold change (IRAK-1-4 Inhibitor I) was -0.036.
Target MED28 (UniProt Q9H204) has a log2 fold change (erlotinib) of 0.057, a log2 fold change [1] of 0.039 and a log2 fold change [2] of 0.045. For the same target, the log2 fold change (IRAK-1-4 Inhibitor I) was -0.012.
